For 6 compounds, outcome and AC50 results are on record in PubChem BioAssay (EPA / NIEHS).

Read-out in experiment [1]: Transforming growth factor beta 1 (TGFb1), TGFB1 (gene 7040)
The experiment is described as follows: BSK_KF3CT_TGFb1: BioMAP Diversity Plus: KF3CT Assay for Transforming growth factor beta 1 (TGFb1) Biomarker Activity (AID 2283072). The following applies: primary human keratinocytes with fibroblasts; actives raise or lower the signal. In a few lines:
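Primary human skin cells (keratinocytes, foreskin fibroblasts) were co-cultured, exposed to test chemical and sampled at 24 h. TGF-b1 levels were measured by ELISA and fitted bidirectionally relative to DMSO.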

Read-out in experiment [2]: C-C motif chemokine 2 (Homo sapiens) (UniProt P13500)
The experiment is described as follows: BSK_KF3CT_MCP1: BioMAP Diversity Plus: KF3CT Assay for Monocyte Chemoattractant Protein 1 (MCP1/CCL2) Biomarker Activity (AID 2283073). Conditions: primary human keratinocytes with fibroblasts; actives raise or lower the signal. In a few lines: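 Biomarker MCP-1 is measured by ELISA in primary human keratinocytes co-cultured with foreskin fibroblasts, 24 h after chemical treatment; DMSO serves as the negative control and activity baseline.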

Read-out in experiment [3]: Matrix Metallopeptidase 9 (MMP9), MMP9 (gene 4318)
Briefly: BSK_KF3CT_MMP9: BioMAP Diversity Plus: KF3CT Assay for Matrix Metallopeptidase 9 (MMP9) Biomarker Activity (AID 2283074).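 As to AC50: MMP9 protein level quantified by ELISA in the co-culture.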 Conditions: primary human keratinocytes with fibroblasts; actives raise or lower the signal. In a few lines:
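Human keratinocyte/foreskin fibroblast co-culture; compound added; 24 h; MMP-9 by ELISA; bidirectional fit vs DMSO baseline.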

Read-out in experiment [4]: urokinase plasminogen activator (uPA), PLAU (gene 5328)
The experiment is described as follows: BSK_KF3CT_uPA: BioMAP Diversity Plus: KF3CT Assay for urokinase plasminogen activator (uPA) Biomarker Activity (AID 2283075). Conditions: primary human keratinocytes with fibroblasts; actives raise or lower the signal. In a few lines: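 ELISA readout of uPA, analyzed for signal gain or loss relative to DMSO, from a human primary keratinocyte–foreskin fibroblast co-culture measured 24 h after chemical treatment.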

Read-out in experiment [5]: CD40, CD40 (gene 958)
The experiment is described as follows: BSK_LPS_CD40: BioMAP Diversity Plus: LPS Assay for CD40 Biomarker Activity (AID 2283076). Conditions: primary human HUVEC with PBMC; actives raise or lower the signal. In a few lines:
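Using a multiplexed primary human co-culture (umbilical vein endothelium plus PBMC), CD40 was read by ELISA 24 h after dosing, with cytotoxicity tracked by sulforhodamine B staining of parallel cultures and activity fitted bidirectionally versus DMSO.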

Read-out in experiment [6]: E-selectin (Homo sapiens) (UniProt P16581)
Briefly: BSK_LPS_Eselectin: BioMAP Diversity Plus: LPS Assay for Eselectin Biomarker Activity (AID 2283077). The following applies: primary human HUVEC with PBMC; actives raise or lower the signal. In a few lines: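 Dose chemical onto LPS-driven HUVEC/PBMC co-culture; after 24 h, run ELISA for E-selectin; fit up- and down-going responses relative to DMSO control.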

Read-out in experiment [7]: Interleukin-8 (IL8), CXCL8 (gene 3576)
The experiment is described as follows: BSK_LPS_IL8: BioMAP Diversity Plus: LPS Assay for Interleukin-8 (IL8) Biomarker Activity (AID 2283078). Conditions: primary human HUVEC with PBMC; actives raise or lower the signal. In a few lines: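 In this LPS system, chemical-treated human umbilical vein endothelium/PBMC co-cultures were harvested at 24 h for IL-8 ELISA.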

Experiment [8] can be described thus: BSK_LPS_SRB: Viability Assessment in the BioMAP Diversity Plus: LPS Assay (AID 2283079).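 Also: total protein by sulforhodamine B absorbance as a cytotoxicity measure; measured one day after compound addition; fitted in both directions against DMSO so loss or gain of signal counts.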 Conditions: primary human HUVEC with PBMC. In a few lines:
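Cytotoxicity endpoint in human endothelial–PBMC co-culture: 24 h exposure, then SRB (0.1%) staining, 560 nm read.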

Read-out in experiment [9]: Interleukin-1 alpha (IL1a), IL1A (gene 3552)
Briefly: BSK_LPS_IL1a: BioMAP Diversity Plus: LPS Assay for Interleukin-1 alpha (IL1a) Biomarker Activity (AID 2283080). The following applies: primary human HUVEC with PBMC; actives raise or lower the signal. In a few lines: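 Primary human HUVEC and PBMC co-culture stimulated with LPS is dosed and harvested at 24 h. Both increases and decreases in ELISA-measured IL-1a are scored relative to DMSO.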

Read-out in experiment [10]: Monocyte Chemoattractant Protein-1 (MCP1), CCL2 (gene 6347)
Briefly: BSK_LPS_MCP1: BioMAP Diversity Plus: LPS Assay for Monocyte Chemoattractant Protein-1 (MCP1) Biomarker Activity (AID 2283081).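 As to AC50: secreted MCP-1 protein quantified by ELISA in culture supernatant.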 The following applies: primary human HUVEC with PBMC; actives raise or lower the signal. In a few lines: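 Values derive from bidirectional fitting against DMSO of ELISA-measured MCP-1 in a human primary endothelial and mononuclear cell co-culture, 24 h after chemical addition under LPS activation.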

Experiment [11] in a line: BSK_LPS_PGE2: BioMAP Diversity Plus: LPS Assay for Prostaglandin E2 (PGE2) Biomarker Activity (AID 2283082).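 As to AC50: secreted prostaglandin E2 measured by ELISA in LPS-stimulated co-culture.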 The following applies: primary human HUVEC with PBMC; actives raise or lower the signal. In a few lines:
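LPS-activated HUVEC/PBMC co-culture; cmpd dosed, 24 h; PGE2 by ELISA; bidirectional fit vs DMSO; SRB (0.1%, TCA-fixed, 560 nm) in parallel plates for overt cytotox.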

Read-out in experiment [12]: Macrophage colony-stimulating factor (MCSF), CSF1 (gene 1435)
The experiment is described as follows: BSK_LPS_MCSF: BioMAP Diversity Plus: LPS Assay for Macrophage colony-stimulating factor (MCSF) Biomarker Activity (AID 2283083). The following applies: primary human HUVEC with PBMC; actives raise or lower the signal. In a few lines: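 Bidirectional fit versus DMSO of ELISA-measured M-CSF in co-cultured human umbilical vein endothelial cells and PBMC, sampled 24 h after dosing.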

Read-out in experiment [13]: Tissue Factor, F3 (gene 2152)
Briefly: BSK_LPS_TissueFactor: BioMAP Diversity Plus: LPS Assay for Tissue Factor Biomarker Activity (AID 2283084). Conditions: primary human HUVEC with PBMC; actives raise or lower the signal. In a few lines: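 Read-out: CD142 ELISA, 24 h. System: LPS-driven human endothelial/PBMC co-culture. Analysis: up- or down-signal fitted against DMSO.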

Read-out in experiment [14]: Tumor necrosis factor (Homo sapiens) (UniProt P01375)
Briefly: BSK_LPS_TNFa: BioMAP Diversity Plus: LPS Assay for Tumour Necrosis Factor alpha (TNFa) Biomarker Activity (AID 2283085). Conditions: primary human HUVEC with PBMC; actives raise or lower the signal. In a few lines:
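Read-out is ELISA of TNFa in primary human endothelial cell–PBMC co-cultures at 24 h after compound. Activity in either direction was fitted against DMSO.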

Read-out in experiment [15]: Vascular cell adhesion molecule 1 (VCAM1), VCAM1 (gene 7412)
Briefly: BSK_LPS_VCAM1: BioMAP Diversity Plus: LPS Assay for Vascular cell adhesion molecule 1 (VCAM1) Biomarker Activity (AID 2283086). The following applies: primary human HUVEC with PBMC; actives raise or lower the signal. In a few lines:
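HUVEC + PBMC co-culture, LPS system; compound 24 h; VCAM-1 by ELISA; bidirectional fit vs DMSO control; parallel SRB (0.1%, TCA-fixed, 560 nm) for cytotoxicity.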

Read-out in experiment [16]: CD38, CD38 (gene 952)
The experiment is described as follows: BSK_SAg_CD38: BioMAP Diversity Plus: SAg Assay for CD38 Biomarker Activity (AID 2283087). Conditions: primary human HUVEC with PBMC; actives raise or lower the signal. In a few lines:
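Human HUVEC plus PBMC co-culture stimulated with superantigen; CD38 measured by ELISA 24 h after chemical dosing. Fluorescence read-out, bidirectional fit against DMSO; cytotoxicity tracked in parallel by SRB and Alamar Blue.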

Read-out in experiment [17]: CD40, CD40 (gene 958)
The experiment is described as follows: BSK_SAg_CD40: BioMAP Diversity Plus: SAg Assay for CD40 Biomarker Activity (AID 2283088). The following applies: primary human HUVEC with PBMC; actives raise or lower the signal. In a few lines:
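Endpoint derived by fitting increases or decreases versus DMSO controls. CD40 is detected by fluorescence ELISA in a human vascular co-culture of endothelium and PBMC at 24 h.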

Read-out in experiment [18]: CD69, CD69 (gene 969)
Briefly: BSK_SAg_CD69: BioMAP Diversity Plus: SAg Assay for CD69 Biomarker Activity (AID 2283089).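 As to AC50: cell surface CD69 protein quantified by ELISA with fluorescence detection.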 The following applies: primary human HUVEC with PBMC; actives raise or lower the signal. In a few lines: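 ELISA, fluorescence read-out: CD69 on human umbilical vein endothelial cell + PBMC co-culture, 24 h post-dosing. Gain or loss of signal fitted bidirectionally against DMSO baseline.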

Read-out in experiment [19]: Monocyte Chemoattractant Protein-1 (MCP1), CCL2 (gene 6347)
Briefly: BSK_SAg_MCP1: BioMAP Diversity Plus: SAg Assay for Monocyte Chemoattractant Protein-1 (MCP1) Biomarker Activity (AID 2283090). The following applies: primary human HUVEC with PBMC; actives raise or lower the signal. In a few lines:
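MCP-1 levels in the endothelial–PBMC SAg co-culture were quantified by ELISA at 24 h post-dosing; both increases and decreases versus DMSO scored. Cytotoxicity monitored by SRB total protein in parallel cultures.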

Read-out in experiment [20]: E-selectin (Homo sapiens) (UniProt P16581)
The experiment is described as follows: BSK_SAg_Eselectin: BioMAP Diversity Plus: SAg Assay for Eselectin Biomarker Activity (AID 2283091). Conditions: primary human HUVEC with PBMC; actives raise or lower the signal. In a few lines: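 Endpoint values derive from bidirectional fitting relative to DMSO, using ELISA-measured E-selectin in a human vascular co-culture (umbilical vein endothelium plus PBMC) sampled 24 h after dosing.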

Molecules are shown by their SMILES. Calls of active or inactive are those of the source. The calls were made as follows: active = hit-call score of the fitted dose curve at least 0.9, where 1 is the maximum; inactive = score below 0.9.

Tumor necrosis factor (Homo sapiens), sequence (P01375 whole entry, looked up): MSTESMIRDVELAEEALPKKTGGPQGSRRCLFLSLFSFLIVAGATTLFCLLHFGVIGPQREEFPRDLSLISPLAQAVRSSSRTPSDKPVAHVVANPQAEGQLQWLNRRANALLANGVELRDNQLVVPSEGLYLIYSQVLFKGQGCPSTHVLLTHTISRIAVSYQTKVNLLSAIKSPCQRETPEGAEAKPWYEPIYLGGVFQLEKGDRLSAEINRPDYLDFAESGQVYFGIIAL
E-selectin (Homo sapiens), sequence (P16581 whole entry, looked up): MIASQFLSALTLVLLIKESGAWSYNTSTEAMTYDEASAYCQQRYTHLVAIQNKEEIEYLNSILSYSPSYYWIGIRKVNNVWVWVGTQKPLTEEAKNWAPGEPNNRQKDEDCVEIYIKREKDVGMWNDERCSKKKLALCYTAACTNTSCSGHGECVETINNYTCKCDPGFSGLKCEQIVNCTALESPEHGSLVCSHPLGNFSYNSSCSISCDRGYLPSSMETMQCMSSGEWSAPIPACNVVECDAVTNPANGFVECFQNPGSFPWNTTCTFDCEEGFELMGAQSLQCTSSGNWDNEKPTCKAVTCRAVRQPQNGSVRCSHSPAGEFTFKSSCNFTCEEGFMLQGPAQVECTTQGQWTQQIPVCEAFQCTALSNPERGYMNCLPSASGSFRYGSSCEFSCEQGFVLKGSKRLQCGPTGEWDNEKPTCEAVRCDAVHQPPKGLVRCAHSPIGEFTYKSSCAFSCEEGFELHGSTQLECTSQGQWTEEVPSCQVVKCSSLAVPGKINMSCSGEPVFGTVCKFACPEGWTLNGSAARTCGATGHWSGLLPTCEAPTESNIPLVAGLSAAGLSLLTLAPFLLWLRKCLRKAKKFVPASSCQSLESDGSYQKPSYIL

Take `O=C(O)c1ccccc1C(c1ccc(O)cc1)c1ccc(O)cc1`: the result in experiment [1], in [2], in [3], in [4], in experiment [5] and in experiment [6] was inactive. Moreover, the outcome in [7], in experiment [8], in [9], in experiment [10], in experiment [11] and in experiment [12] was inactive. Besides, the result in [13], in experiment [14], in [15], in [16], in experiment [17] and in [18] was inactive. Besides, the outcome in experiment [19] and in experiment [20] was inactive.

As usually defined, the AC50 is the midpoint of the concentration-response curve, whichever way the signal moves. With `CC[C@H](C)[C@@H](C(=O)O)n1sc2ccccc2c1=O`, the outcome in [1], in experiment [2], in [3], in experiment [4], in experiment [5] and in experiment [6] was inactive. In addition, the result in [8], in experiment [10], in experiment [12], in experiment [13], in [16] and in experiment [17] was inactive. Also, the outcome in [18] and in experiment [19] was inactive. The AC50 is 25.9 µM (active) in [9], 32.2 µM (active) in [11], 20 µM (active) in experiment [14] and 26.5 µM (active) in experiment [15].

Regarding `O=C(OCCOCCOC(=O)c1ccccc1)c1ccccc1`, the outcome in [1], in experiment [2], in experiment [3], in [4], in experiment [5] and in experiment [6] was inactive. Also, the result in [7], in experiment [8], in experiment [9], in [10], in experiment [11] and in experiment [12] was inactive. Besides, the result in [13], in [15], in experiment [16], in experiment [17], in experiment [18] and in experiment [19] was inactive. In experiment [20], the result was inactive. In addition, in experiment [14], the half-maximal activity concentration (AC50) is 3.97 µM (active).

`c1ccc2c(c1)Cc1ccccc1-2`: the result in experiment [1], in experiment [2], in experiment [3], in experiment [4], in experiment [5] and in [6] was inactive. Besides, the outcome in experiment [8], in experiment [9], in experiment [10], in [11], in experiment [12] and in experiment [13] was inactive. For the same compound, the result in experiment [14], in experiment [15], in experiment [16], in [17], in [18] and in experiment [19] was inactive.

Consider `CCCCC(CC)COC(=O)CCCCC(=O)OCC(CC)CCCC` (centres undefined), for which the result in [1], in experiment [2], in experiment [3], in experiment [4], in experiment [5] and in [6] was inactive. The outcome in experiment [7], in experiment [8], in [9], in experiment [10], in experiment [11] and in [12] was inactive. In addition, the result in experiment [13], in experiment [15], in experiment [16], in experiment [17], in experiment [18] and in experiment [19] was inactive. Moreover, in [14], the concentration at half-maximal activity (AC50) is 3.97 µM (active).

Take `CCC(=C(c1ccc(O)cc1)c1ccc(OCCN(C)C)cc1)c1ccccc1`: the concentration at half-maximal activity (AC50) in [1] is 9.8 µM (active); in experiment [2] it was 10.2 µM (active); in experiment [3] it was 8.87 µM (active); in experiment [4], 11.8 µM (active); in experiment [5], 7.71 µM (active); in experiment [6], 19.8 µM (active). The half-maximal activity concentration (AC50) in experiment [7] was 13.3 µM (active); in [8], 9.13 µM (active); in experiment [9], 8.66 µM (active); in [10], 9.72 µM (active); in experiment [11], 19.8 µM (active); in experiment [12], 7.5 µM (active). In addition, the concentration at half-maximal activity (AC50) in [13] was 13 µM (active); in experiment [14] it was 13.6 µM (active); in experiment [15] it was 12.6 µM (active); in experiment [16], 8.38 µM (active); in experiment [17] it was 11.1 µM (active); in experiment [18], 9.48 µM (active). Besides, the AC50 in experiment [19] is 11.1 µM (active).
